Measurements: PubChem BioAssay (NCI)
Compounds without any hit were thinned out: in the full panel of roughly 79,000, 15% have a hit. Activity calls are given as the source filed them. No stated cut-off is given here; in the data, active means growth inhibition above about 70%; inactive means the rest.

How the values were obtained:
[1] = NCI Yeast Anticancer Drug Screen. Data for the rad52 strain (AID 147);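 further: 0% = growth of vehicle-treated control cultures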; settings: S. cerevisiae rad52 mutant growth inhibition, hits give high values
In short: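 Compounds are applied to a genetically defined yeast strain lacking normal DNA damage repair, and inhibition of growth is expressed relative to cultures given vehicle only.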

[2] = NCI Yeast Anticancer Drug Screen. Data for the wt1 strain (AID 149);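 further: 0% = growth of vehicle-treated wt1 cultures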; settings: S. cerevisiae wt1 strain (SPY 50644) growth inhibition, hits give high values
In short: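 Yeast wt1 strain exposed to compounds; growth inhibition measured relative to vehicle-treated controls.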

[3] = NCI Yeast Anticancer Drug Screen. Data for the rad50EPP+ strain (AID 151);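 further: 0% = growth of vehicle-treated control cultures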; settings: S. cerevisiae rad50 mutant strain, hits give high values
In short: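 Compounds were applied to the rad50EPP+ yeast strain, which bears a defined DNA repair alteration, and growth inhibition was determined relative to vehicle-treated cultures.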

[4] = NCI Yeast Anticancer Drug Screen. Data for the mgt1 strain (AID 153); settings: S. cerevisiae mgt1 mutant growth inhibition, hits give high values
In short: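 Strain: mgt1 yeast, one of a set carrying defined DNA damage repair or cell cycle control alterations. Compound-treated growth compared with vehicle.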

[5] = NCI Yeast Anticancer Drug Screen. Data for the rad50 strain (AID 155);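 further: 0% = growth of vehicle-only cultures of the same strain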; settings: S. cerevisiae rad50 strain growth inhibition, hits give high values
In short: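 Yeast carrying a defined DNA repair defect were exposed to test compounds, and growth was compared with vehicle-treated controls to give percent inhibition.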

[6] = NCI Yeast Anticancer Drug Screen. Data for the mec2-1 strain (AID 157); settings: S. cerevisiae mec2-1 strain, hits give high values
In short: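 Strain: mec2-1 (DNA repair/cell cycle alteration). Compound exposure, then growth measured; inhibition expressed relative to vehicle.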

[7] = NCI Yeast Anticancer Drug Screen. Data for the rad14 strain (AID 159);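 further: 0% = growth of vehicle-treated control cultures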; settings: S. cerevisiae rad14 strain growth inhibition, hits give high values
In short: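 Yeast cells carrying a defined DNA-repair defect were exposed to compounds, and growth inhibition was calculated relative to vehicle-treated control cultures.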

[8] = NCI Yeast Anticancer Drug Screen. Data for the sgs1 mgt1 strain (AID 161);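 further: 0% = growth of cultures given vehicle only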; settings: S. cerevisiae sgs1 mgt1 strain, hits give high values
In short: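 Mutant yeast exposed to compound; growth scored against vehicle-only wells.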

[9] = NCI Yeast Anticancer Drug Screen. Data for the CLN2oe strain (AID 163);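 further: 0% = growth of vehicle-only control cultures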; settings: S. cerevisiae CLN2oe strain, hits give high values
In short: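 Growth of a genetically modified yeast strain is measured after compound exposure and compared with cultures given vehicle alone.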

[10] = NCI Yeast Anticancer Drug Screen. Data for the cln2 rad14 strain (AID 165);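 further: 0% = growth equal to vehicle treated cultures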; settings: S. cerevisiae cln2 rad14 strain, hits give high values
In short: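 Compounds are applied to the cln2 rad14 yeast strain, and growth is then compared with that of vehicle-treated cultures to give inhibition.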

[11] = NCI Yeast Anticancer Drug Screen. Data for the bub3 strain (AID 167); settings: S. cerevisiae bub3 mutant strain, hits give high values
In short: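 Compounds were applied to a genetically altered yeast strain carrying a cell-cycle control defect. Growth inhibition was scored against vehicle-treated controls.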

[12] = NCI Yeast Anticancer Drug Screen. Data for the wt2 strain (AID 169);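 further: 0% = growth of vehicle-treated yeast cultures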; settings: S. cerevisiae wt2 strain growth inhibition, hits give high values
In short: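 This strain belongs to a panel of yeast strains with defined genetic alterations in DNA damage repair or cell cycle control. Compounds are applied, and growth inhibition is measured against vehicle-treated cultures.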

[13] = NCI Yeast Anticancer Drug Screen. Data for the mlh1 strain (AID 171);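 further: 0% = growth of vehicle-treated control cultures of the same strain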; settings: S. cerevisiae mlh1 strain growth inhibition, hits give high values
In short: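 Growth of the mutant yeast strain after compound exposure, expressed as inhibition relative to vehicle-only controls.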

[14] = NCI Yeast Anticancer Drug Screen. Data for the sgs1 strain (AID 173);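 further: 0% = growth of vehicle-only control cultures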; settings: S. cerevisiae sgs1 mutant, hits give high values
In short: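 Growth of a yeast strain bearing a defined genetic alteration is measured after compound treatment. Inhibition is expressed relative to vehicle-only controls.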

[15] = NCI Yeast Anticancer Drug Screen. Data for the mlh1 rad18 strain (AID 175); settings: S. cerevisiae mlh1 rad18 strain growth inhibition, hits give high values
In short: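 Read-out is yeast growth inhibition, calculated against vehicle-only controls. The compound was applied to a strain engineered with DNA damage repair alterations.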

[16] = NCI Yeast Anticancer Drug Screen. Data for the rad18 strain (AID 177); settings: S. cerevisiae rad18 mutant growth inhibition, hits give high values
In short: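 Growth of the mutant yeast strain after compound exposure, normalised to vehicle-only cultures.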

[17] = at 5.0 µM (retest, dose inferred, filed as 0.5)
[18] = at 50.0 µM (retest, dose inferred, filed as 5.0)

Measured: growth inhibition

CC(=O)Nc1ccc(/C=C/[N+](=O)[O-])cc1
inactive: [1]; at 1.2 µM 19% | [1]; at 3.7 µM 23% | [1]; at 11.0 µM 43% | [1]; at 33.0 µM 69% | [2]; at 1.2 µM -1% | [2]; at 3.7 µM -3% | [2]; at 11.0 µM -4% | [2]; at 33.0 µM 6% | [3]; at 1.2 µM 22% | [3]; at 3.7 µM 42% | [3]; at 11.0 µM 51% | [4]; at 1.2 µM -2% | [4]; at 3.7 µM -4% | [4]; at 11.0 µM -1% | [4]; at 33.0 µM 20% | [5]; at 1.2 µM 31% | [5]; at 3.7 µM 35% | [5]; [17] -66% | [5]; at 11.0 µM 67% | [6]; at 1.2 µM -1% | [6]; at 3.7 µM -2% | [6]; [17] -42% | [6]; at 11.0 µM 14% | [6]; at 33.0 µM 3% | [6]; [18] 33% | [6]; at 50.0 µM 53.4% | [7]; at 1.2 µM 2% | [7]; at 3.7 µM 11% | [7]; at 11.0 µM 18% | [7]; at 33.0 µM 40% | [8]; [17] -43% | [8]; at 50.0 µM 47.6% | [9]; at 1.2 µM -3% | [9]; at 3.7 µM -1% | [9]; at 11.0 µM 3% | [9]; at 33.0 µM 10% | [10]; [17] -55% | [10]; [18] -19% | [10]; at 50.0 µM 46.2% | [11]; at 1.2 µM -4% | [11]; at 3.7 µM -5% | [11]; [17] -61% | [11]; at 11.0 µM 1% | [11]; at 33.0 µM 6% | [11]; [18] 43% | [11]; at 50.0 µM 68.8% | [12]; at 1.2 µM -4% | [12]; at 3.7 µM -3% | [12]; at 11.0 µM -4% | [12]; at 33.0 µM 11% | [13]; at 1.2 µM -1% | [13]; at 3.7 µM -6% | [13]; at 11.0 µM 1% | [13]; at 33.0 µM 22% | [14]; at 1.2 µM -3% | [14]; at 3.7 µM 11% | [14]; at 11.0 µM 15% | [14]; at 33.0 µM 52% | [15]; [17] -96% | [16]; at 1.2 µM 3% | [16]; at 3.7 µM 6% | [16]; at 11.0 µM 12% | [16]; at 33.0 µM 25%
active: [1]; at 100.0 µM 97% | [2]; at 100.0 µM 75% | [3]; at 33.0 µM 72% | [3]; at 100.0 µM 82% | [4]; at 100.0 µM 99% | [5]; at 33.0 µM 91% | [5]; [18] 94% | [5]; at 50.0 µM 85% | [5]; at 100.0 µM 98% | [6]; at 100.0 µM 95% | [7]; at 100.0 µM 99% | [8]; [18] 72% | [9]; at 100.0 µM 71% | [11]; at 100.0 µM 72% | [12]; at 100.0 µM 91% | [13]; at 100.0 µM 96% | [14]; at 100.0 µM 99% | [15]; [18] 91% | [15]; at 50.0 µM 94% | [16]; at 100.0 µM 92%

CN(C)/C=C/c1nnc([N+](=O)[O-])s1
active: [1]; at 100.0 µM 98% | [2]; at 100.0 µM 98% | [3]; at 100.0 µM 96% | [4]; at 100.0 µM 98% | [5]; at 33.0 µM 94% | [5]; [18] 90% | [5]; at 50.0 µM 95% | [5]; at 100.0 µM 97% | [6]; at 50.0 µM 76.2% | [6]; at 100.0 µM 90% | [7]; at 33.0 µM 79% | [7]; at 100.0 µM 99% | [8]; [18] 80% | [8]; at 50.0 µM 94% | [9]; at 100.0 µM 97% | [11]; [18] 77% | [11]; at 50.0 µM 96% | [11]; at 100.0 µM 98% | [12]; at 100.0 µM 98% | [13]; at 100.0 µM 99% | [14]; at 100.0 µM 98% | [15]; [18] 77% | [15]; at 50.0 µM 89.8% | [16]; at 100.0 µM 97%
inactive: [1]; at 1.2 µM -2% | [1]; at 3.7 µM -3% | [1]; at 11.0 µM 5% | [1]; at 33.0 µM 28% | [2]; at 1.2 µM -7% | [2]; at 3.7 µM -8% | [2]; at 11.0 µM -10% | [2]; at 33.0 µM -1% | [3]; at 1.2 µM 1% | [3]; at 3.7 µM 12% | [3]; at 11.0 µM 35% | [3]; at 33.0 µM 65% | [4]; at 1.2 µM -7% | [4]; at 3.7 µM -5% | [4]; at 11.0 µM -5% | [4]; at 33.0 µM -5% | [5]; at 1.2 µM -8% | [5]; at 3.7 µM -3% | [5]; [17] -144% | [5]; at 11.0 µM 49% | [6]; at 1.2 µM 4% | [6]; at 3.7 µM 0% | [6]; [17] -48% | [6]; at 11.0 µM -6% | [6]; at 33.0 µM 1% | [6]; [18] 4% | [7]; at 1.2 µM -4% | [7]; at 3.7 µM 2% | [7]; at 11.0 µM 28% | [8]; [17] -63% | [9]; at 1.2 µM -2% | [9]; at 3.7 µM -3% | [9]; at 11.0 µM -2% | [9]; at 33.0 µM 9% | [10]; [17] -63% | [10]; [18] -23% | [10]; at 50.0 µM 28.6% | [11]; at 1.2 µM -5% | [11]; at 3.7 µM -2% | [11]; [17] -65% | [11]; at 11.0 µM -3% | [11]; at 33.0 µM 6% | [12]; at 1.2 µM -1% | [12]; at 3.7 µM -1% | [12]; at 11.0 µM -2% | [12]; at 33.0 µM 7% | [13]; at 1.2 µM 5% | [13]; at 3.7 µM -8% | [13]; at 11.0 µM -1% | [13]; at 33.0 µM 41% | [14]; at 1.2 µM -2% | [14]; at 3.7 µM -4% | [14]; at 11.0 µM -1% | [14]; at 33.0 µM 24% | [15]; [17] -115% | [16]; at 1.2 µM 0% | [16]; at 3.7 µM 5% | [16]; at 11.0 µM 21% | [16]; at 33.0 µM 56%
